# Experimental data reported in the supplement of paper PMC6555819.
# Assays:
# Assay in all cases: PBM binding z-score (relative to random genomic background probes); higher = stronger binding; sequences stand for … in GC…GCGATTGACAGCGTAGAATGAAGG
# [1] = system: PPARg:RXRa DBDmut IVT, anti-RXR (DBD mutation: RXRa K156A/R161A, NR concentration 270 nM, RXRa partner concentration 90 nM)
# How it was run: (§1)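 The probes on custom Agilent 4×180K protein-binding microarrays were double-stranded, with 34-nt variable regions bearing direct-repeat seeds, single-nucleotide variants, half-site ablations and random human genomic background sequences. Incubation lasted 1 h with ligand-free nuclear receptor dimers in PBS pH 7.4, 2% milk, 0.02% Triton X-100, 1 mM DTT, 0.2 mg/mL BSA and 0.4 mg/ml salmon testes DNA. Antibodies against each partner (one per run) detected bound dimers, and fluorescence scans were regression-normalized. Binding z-scores take the random background probes as reference.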
# [2] = system: PPARg:RXRa IVT, anti-PPARg (NR concentration 270 nM, RXRa partner concentration 90 nM)
# How it was run: as §1
# [3] = system: PPARg DBDmut:RXRa IVT, anti-PPARg (DBD mutation: PPARg1 K132A/R137A, NR concentration 270 nM, RXRa partner concentration 90 nM)
# How it was run: as §1
# [4] = system: PPARg DBDmut IVT, anti-PPARg (DBD mutation: PPARg1 K132A/R137A, NR concentration 270 nM)
# How it was run: as §1
# [5] = system: PPARg homodimer (NR concentration 180 nM)
# How it was run: as §1
# [6] = system: PXR:RXRa (NR concentration 270 nM, RXRa partner concentration 90 nM)
# How it was run: as §1
# [7] = system: PXR homodimer (NR concentration 270 nM)
# How it was run: as §1
# [8] = system: RARa:RXR (NR concentration 270 nM, RXRa partner concentration 90 nM)
# How it was run: as §1
# [9] = system: RARa homodimer (NR concentration 270 nM)
# How it was run: as §1
# [10] = system: RARb:RXRa (NR concentration 270 nM, RXRa partner concentration 90 nM)
# How it was run: as §1
Sequence,PBM binding z-score [1],PBM binding z-score [2],PBM binding z-score [3],PBM binding z-score [4],PBM binding z-score [5],PBM binding z-score [6],PBM binding z-score [7],PBM binding z-score [8],PBM binding z-score [9],PBM binding z-score [10]
TCTTGTAGATGAGCAGGTTAAGAAAGCTGGCCAA,0.934,-0.183,-0.514,0.12,0.00499,0.02,-0.92,0.211,-0.441,-0.439
TCATATAGGTAAACAGGTGTAAGTCCGTAAGTTA,3.98,2.97,1.63,0.913,1.12,0.63,0.672,0.946,1.32,0.512
CCTTACGGGTCACTGACAGGTTATAGGATTTGGA,3.61,3.81,0.353,-0.0191,2.26,3.57,0.377,4.38,0.591,4.08
CAAACTAGGTCAAGAGGGCAAAGTCCGCTTCCCG,8.35,8.37,4.28,1.48,3.42,2.98,0.703,3.96,1.19,4.53
CCTAGCAGGCCAATCTGGGTGACTCAAGGCTTGA,2.96,3.53,-0.721,-0.739,-0.0827,-0.581,-0.777,0.391,-0.515,0.0785
ATCTGTAGGTTAAGGGTCATTCAGGTTGGTTCGC,3.99,5.75,1.73,1.69,3.99,5.59,3.35,6.53,2.88,3.77
ATCTGTAGGTTACATCCGGGTCATTCAGGCTATG,3.84,4.04,1.35,1.89,1.96,3.52,1.9,3.18,0.982,2.34
CCGACTGGGGCAGAAAGGTTACCACACCATCCGG,1.83,1.76,-0.724,-0.799,0.71,0.929,-0.219,1.85,0.0999,1.92
TAGCCTAGGTCATGCGGGCCAGTACAGTGTCGGC,1.55,2.81,0.187,-0.334,1.24,1.55,-0.513,2.47,-0.899,3.61
TAGCCTAGGTCATTGGGCCAGAATAGTACGCATC,2.63,3.68,-0.385,-0.0458,1.41,1.51,-0.537,2.26,0.079,3.53
ATATGTAGGTTAGCTGGGGTCATTGAGACTAGGC,6.54,6.07,2.23,1.29,2.75,6.11,3.42,5.49,0.751,2.9
AGTCAAAGTTCACTAGATAACGTAAGATTCAGCT,0.283,2.53,1.22,1.17,2.06,3.77,3.07,2.89,1.09,4.66
GCTTGTAGATCAAGGTTAAGAAGGACTAAGCTAA,1.59,0.939,-0.676,0.139,-0.16,0.306,-0.0751,0.701,-0.375,0.923
AGTCAAAGTTCATCTAGGGAACGTAAGATATGCT,0.178,2.78,1.05,1.04,1.73,4.88,4.28,3.41,1.1,4.92
CGAACTAGGTCAGAACAGGACAGTGATGGATGAT,6.82,7.04,3.7,2.44,1.38,0.583,0.0168,1.39,0.336,2.66
TCTCGTTGGTCAAAGGTCACACACTCGAAATGCG,2.72,5.29,0.705,2.09,5.26,5.86,2.2,7.31,3.39,5.27
AGAATGAGGTAAAGATCAGGGAAACAGAATACAT,1.72,1.73,1.8,0.935,0.296,0.125,0.151,0.265,0.446,0.258
TCTATTAGTTGGTTAGGGCAACCGAAACAGCGGA,1.47,0.862,1.18,0.941,0.798,0.158,0.345,0.342,1.17,0.848
CGACAAAGTTCAACTAAGGTAACGTAAAGCACGC,0.248,1.7,0.707,1.21,2.54,5.16,3.06,3.51,0.942,5.07
GCTTGTAGATCAAGGTTACGAAAGACTAAGCTAA,1.65,1.67,-0.122,-0.483,0.354,0.724,-0.00407,1.23,0.273,0.947
GGAACGAGGGCATTCGAGTTGACAGCATGGCGAT,2.98,2.46,0.222,-0.00883,-0.393,3.85,1.46,0.951,-0.555,1.87
GCATATAGGTATTACAAGGTGAAAGTCCGATTGT,1.46,1.46,0.48,1.21,0.307,0.0796,0.205,1.69,0.465,0.417
TCGAGTAGGTTACCAATGGGCCATTCAGCTTTCT,3.13,2.59,-1.01,-0.848,-0.318,0.108,-0.851,0.175,-0.737,0.862
CCTACTGGGCCATCAGGTCATCGATATCAACGTT,4.21,5.09,-0.466,-0.676,1.03,1.5,-0.0162,2.04,-0.0284,2.39
CGTCCAAGGTCAAAGGTTAGTGAAGAGATGACGG,3.36,4.86,2.1,1.08,6,6.05,1.47,7.8,1.93,5.22

Sequence,PBM binding z-score [1],PBM binding z-score [2],PBM binding z-score [3],PBM binding z-score [4],PBM binding z-score [5],PBM binding z-score [6],PBM binding z-score [7],PBM binding z-score [8],PBM binding z-score [9],PBM binding z-score [10]
AGAATGAGGTTAAGACCAGGGAAACAGAATACAT,2.74,2.42,1.4,1.16,0.773,1.03,0.319,1.92,0.687,1.85
CCTAGCAGGCCAAGCTGGGTCACTCAAGGCTTGA,1.17,0.818,-0.82,-1.65,0.234,0.605,-0.579,1.29,-0.984,1.7
CAAACTAGGTCAAAGGTCTAAGTCGAGCCAACCA,8.53,8.69,8.12,5.58,7.53,3.11,0.0192,4.84,0.718,3.91
ACAGACAGGTGAGTGGAGGTAACTCAGCTGGACG,0.56,1.09,-0.327,-0.467,0.425,0.121,-0.151,0.729,-0.053,0.617
TCATATAGGTAAACAGGTGGAAGTCCGTAAGTTA,4.42,3.02,0.862,0.82,1.12,0.46,0.859,0.577,0.928,0.625
CGAACGAGGGCATGCGTTGATAGCAAATGCCGAT,2.51,1.72,-0.297,-0.501,0.165,0.344,-0.453,0.5,-0.165,1.95
ATACCAACGTGATCGTGAGGTCGTTGATACTAAC,-0.625,0.0964,0.725,0.527,0.699,1.67,0.835,1.23,-0.137,0.259
TAGCCTAGGTCATTCAGGGGCCAATATAGAAAGC,1.85,2.85,0.373,1.2,2.49,3.08,0.116,4.05,0.318,3.93
ATACCAAGGTGATCGTGAGGTCGTAGATACTAAC,0.0521,1.54,0.536,0.745,0.811,2.2,0.811,2.21,0.262,1.33
CAAACTAGGTCAAGAGGTCAAAGTCCGCTTCCCG,8.49,8.35,2.14,1.19,6.92,6.2,2.86,7.83,3.01,5.53
CGTCCAAGGTCAAGGTCATTGAAAGAGACTCGAA,3.44,5.03,0.777,-0.505,4.46,5.75,2.42,5.73,2.35,5.56
TGTCAAAGTTCAAAGATAACGTAAGTATCCACAC,-0.252,3.78,1.64,1.45,2.47,4.66,3.83,3.6,1.54,4.92
CGAACTAGTTCAGAACAGGACAGTGAAGGATGAT,-0.157,-0.211,0.34,0.0845,-0.297,0.137,0.378,0.131,-0.252,0.618
AATACAGGGTCGTCGTAGGCCAGAGTACGCACAG,-0.0628,0.91,0.684,0.302,0.517,1.7,0.241,2.19,0.296,1.72
TCCAGCAGGCCAGAGGGTCACTCAAGAGGTACGG,0.933,0.217,-0.437,-1.27,0.577,1.45,-0.376,2.3,-0.207,2.2
CGAACTAGGTCAGGGACAGTGAATCTCCGCACGC,7.43,7.24,1.27,0.491,0.781,0.326,-0.0952,0.867,-0.305,3.18
TTACCAACGTGAAAGGTCGTTGATGCACGCCTTG,0.0227,1.04,0.702,-0.158,1.27,2.14,0.445,2.24,0.296,1.66
TCATATAAGTAAACAGGTGAAAGTCCGTAAGTTA,3.11,1.31,0.554,1.07,1.13,1.09,0.507,1.19,1.75,0.383
CCTTCCGGGTCACTGACAGGTTATAGCATTTGGA,3.69,5.08,0.702,-0.286,2.37,3.71,0.125,4.23,0.725,3.78
AGAATGAGGTTAAGATCAAGGAAACAGAATACAT,2.65,2.43,1.67,0.683,0.598,1.13,0.0373,1.75,0.928,1.88
TCAAGTAGGTTACCAATGGGGCATTCAGCTTTCT,6.09,5.24,0.706,-0.182,0.999,0.326,-0.278,0.518,0.134,1.27
AGAATGAGGTTACCAAAGATTAGGGAAACGCTTG,4.05,3.59,1.65,0.534,0.398,1.15,-0.168,1.88,0.039,2.06
TCATATAGGTCAATGCTAGGTGAAAGTCCGATCT,6.69,6.83,1.25,2.16,2.7,2.78,0.347,3.7,1.3,4.21
CAAACTAGGTCATGGTCAAAGTCGGTTTGTGCCA,8.43,8.57,2.9,1.82,2.21,1.75,-0.231,2.44,0.58,4.01
